Assay outcomes as filed in PubChem.
Sampled rows, rich in hits. Any-hit rate of the full collection: about 14%.
Marburg entry inh: Marburg virus entry inhibition | Potency, µM (top dose mostly 37.8 µM), for inactives: at the highest dose activity change, negative = inhibition, usual class: inhibitors | 300,000 tested, 1.8% active | Marburg virus pseudotyped entry inhibition, cell reporter; calls by dose curve; tested in HEK293 cells; further: potency means the concentration at half of the fitted maximal effect
LASV entry inh: blocks Lassa virus binding to or entry into cells | Lassa virus pseudotype entry inhibition, cell reporter | Potency, µM (series often up to 37.9 µM), without a hit: at the highest dose activity change, negative = inhibition, actives largely listed as inhibitors | AID 540256 | 300,000 tested, 1.2% active; calls by dose curve; tested in HEK293 cells; further: potency means the concentration at half of the fitted maximal effect; nearly all actives have a fitted effect of over 50% in size
HCMV inh: blocks human cytomegalovirus replication; HFF cells, HCMV-luciferase reporter, 72 h; stronger effect = lower value; activity change, negative = inhibition, % at 57.5 µM; 410,000 tested, 4.5% active; in the data active means activity change below about -60%; inconclusive means no clear call, values can overlap the other calls; inactive means above about -39%
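Two compound doses tested in HFFs infected with HCMV-luciferase, MOI 1 PFU/cell, 72 h at 37C. Lysate luminescence read with OneGlo; data normalized against buffer-only and 10uM Salinomycin inhibitor controls.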
Pf growth 48h: P. falciparum growth inhibition at 48 hours (one generation); P. falciparum luciferase growth in erythrocytes, 48 h; Potency, µM (series often up to 28.7 µM), for the others: at the highest dose activity change, negative = inhibition, hits mostly inhibitors; 310,000 tested, 5.9% active; AID 504832; further: potency means the concentration at half of the fitted maximal effect
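Firefly luciferase activity from engineered P. falciparum reports growth; inhibitors lower the luminescent signal. Cultures contained 2% hematocrit erythrocytes at 0.1% final parasitemia.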
Pf growth 96h: P. falciparum growth inhibition at 96 hours; P. falciparum luciferase reporter growth, 96 h; Potency, µM (series often up to 28.7 µM), for the others: top-dose activity change, negative = inhibition, most hits filed as inhibitors; 320,000 tested, 6.9% active; AID 504834; further: potency means the concentration at half of the fitted maximal effect
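Infected RBCs, 2% Hct / 0.05% parasitemia final; luciferase-reporter P. falciparum; cpd 96 h, 37 C, 5% CO2; luciferase detection reagent; luminescence.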
HCV inhibitor: blocks hepatitis C virus. Huh7.5.1 HCVcc-Cre infection, luciferase reporter, 44 h. Potency, µM (titrated, usually from 41.8 µM), for inactives: top-dose activity change, negative = inhibition, actives largely listed as inhibitors. 340,000 tested, 3.4% active; further: potency means the concentration at half of the fitted maximal effect
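HCVcc-Cre virus at an moi near 0.5 was added right after compound to cells cultured 4 h from seeding (1,000 cells/well). Luciferase activity was determined 44 h later, 15 min after substrate addition at RT.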
Active calls of the source: *; ? = inconclusive; . = no result shown; + = active, no number; [ ] = dose if it differs, or a comment. Unless noted, the call rests on the fitted dose curve; in most records, active means well fitted inhibition curve with a large enough effect; inconclusive means small, poorly fitted or top-dose-only effect, or another doubt; inactive means no such curve, though single readings can be large or run the other way. On the % scale 0 is the no-effect control and ±100 the full control effect.

SMILES	Marburg entry inh	LASV entry inh	HCMV inh	Pf growth 48h	Pf growth 96h	HCV inhibitor
CC(C)COc1cccc(C(=O)Nc2ccc(N3CCOCC3)cc2N2CCOCC2)c1	?	-11%	?	?	?	7.9µM*
COc1ccc2c(c1)CCc1sc(NC(=O)c3ccc(C)cc3)nc1-2	1%	-8%	0	?	6.6µM*	-14%
C/C=C(\C)C(=O)OC1CC(C)(C)C[C@H]2C3=CC[C@@H]4[C@@]5(C)CCC(O[C@@H]6O[C@@H](C(=O)O)[C@@H](O)C(O[C@@H]7OC[C@H](O)[C@@H](O)[C@@H]7O[C@@H]7OC(CO)C(O)[C@@H](O)[C@@H]7O)C6O[C@@H]6OC(CO)C(O)C(O)C6O)[C@@](C)(CO)[C@@H]5CC[C@]4(C)[C@]3(C)CC(O)[C@@]12CO (stereo partly drawn)	.	.	?	.	.	11µM*
CCOC(=O)c1sc(N)c(C(=O)Nc2ccccc2OC)c1C	?	2.5µM*	6	-5%	5%	-29%
Cc1ccc(NC(=O)CSCC(=O)OCc2cc(=O)oc3cc(O)ccc23)c(C)c1	-10%[46.1 µM]	15%	-13	22%	15%	-18%
C/C(=N\NC(=S)NC(C)C)c1ccc(Cl)s1	-12%	-1%	-30	-29%	?	6.3µM*
NS(=O)(=O)c1cccc(NC(=O)COc2ccc([N+](=O)[O-])cc2)c1	-28%[46.1 µM]	-4%[46.1 µM]	?	9.3µM*	119%	4%
CCCCCC(=O)N1C[C@H](n2cc(C3CC3)nn2)[C@@H](O)C[C@H]1c1ccc(Cl)cc1	.	-37%[46.1 µM]	.	.	.	.
CCOc1ccc(N(CC(=O)Nc2ccc(C)cc2)S(=O)(=O)c2c(C)noc2C)cc1	-5%	.	-34	.	-10%	-24%
O=C1Nc2ccccc2N=C(c2ccccc2)C1N(C(=O)c1ccnc2ccccc12)c1ccccc1 (stereo not drawn)	.	.	26	.	.	.
COc1ccc(Cn2c(CNC(=O)Cc3ccc(OC)c(OC)c3)nc3cccnc32)cc1	.	-29%[46.1 µM]	2	.	.	.
CN(C(=O)c1ccc(NC(=O)Cc2ccc(NC(=O)C3CCN(S(=O)(=O)c4cccc([N+](=O)[O-])c4)CC3)cc2)cc1)C1CCCC1	.	.	-16	.	.	21%
CC(c1ccccc1)n1cc(C(=O)NCc2ccncc2)nn1 (stereo not drawn)	14%[46.1 µM]	1%	9	-19%	13%	18%
C[C@@H](C(=O)NCCc1c[nH]c2ccccc12)[C@H]1C[C@]1(C)[C@H](NC(=O)OCc1ccccc1)c1ccccc1	?	?	-27	13µM*	9.3µM*	?
Cc1cc(C(=O)NC2CCCc3c2cnn3-c2ccc(C(C)(C)C)cc2)nn1C (stereo not drawn)	?	?	-78*	-19%	18%	7.1µM*
CCCN(CCC)S(=O)(=O)c1ccc(C(=O)Nc2nc3c(s2)CCc2ccccc2-3)cc1	?	?	-72*	-19%	?	23%
CCC(C)[C@H](NC(=O)OC(C)(C)C)C(=O)N/N=C/C1=Cc2ccccc2OC1 (stereo partly drawn)	?	?	?	?	.	3%
Cc1[nH]nc2c1C(c1ccccn1)N(c1ccc(Br)cc1)C2=O (stereo not drawn)	15%	16%	-66*	14%	.	-9%
CN1[C@@H]2CC[C@H]1CC(OC1c3ccccc3CCc3ccccc31)C2 (stereo partly drawn)	.	.	-38	4.7µM*	?	1.3µM*
CC(C)N1CCN(S(=O)(=O)c2ccccc2)c2ccccc21	?	7%[46.1 µM]	-6	.	.	?
COc1cccc(/C=C2/Sc3ccc(C(=O)NCCN4CCCCCC4)cc3NC2=O)c1	.	.	-70*	?	?	5.6µM*
CCc1ccc(C(=O)OCC(=O)c2c(N)n(CC(C)C)c(=O)n(C)c2=O)cc1	?	?	-65*	?	13µM*	?
COc1ccc(C2c3[nH]c4ccccc4c3C[C@H]3C(=O)N(c4ccccc4C(=O)N4CCC[C@@H]4C(=O)O)C(=O)N23)cc1 (stereo partly drawn)	.	.	36	12µM*	?	12%
Cc1nn(C)c(C)c1CN(Cc1nc(CCC(C)C)no1)C(C)C	?	?	-83*	?	39%	1µM*
Cc1cc(N2CCN(C(=O)Nc3ccc(F)cc3F)CC2)c2ccccc2n1	-17%	?	.	10µM*	15µM*	?
SMILES	Marburg entry inh	LASV entry inh	HCMV inh	Pf growth 48h	Pf growth 96h	HCV inhibitor
O=[N+]([O-])c1ccc(N/N=C/c2cn(-c3ccccc3)nc2-c2ccccc2)cc1	?	-17%	-38	13µM*	4.7µM*	5%
CCc1ccc(NC(=O)C2CCC(CNS(=O)(=O)c3ccc4c(c3)CC(C)N4C(C)=O)CC2)cc1 (stereo not drawn)	.	-1%[46.1 µM]	29	.	.	.
CC(C)(C)Cc1c(-c2ccco2)nc2ccc(Cl)cn12	.	.	22	.	.	.
COCCNC(=S)N1CCN(c2nc(-c3ccc(Cl)cc3)cs2)CC1	-22%[46.1 µM]	28%[46.1 µM]	?	30%	?	13µM*
N=c1c(-c2nc3ccccc3[nH]2)cc(C(=O)c2cccs2)nn1-c1ccccc1	-10%	0%	.	?	?	-2%
COc1ccc(C)c2sc(N3CCN(C(=O)c4ccco4)CC3)nc12	.	17%[46.1 µM]	-11	.	.	.
Cc1ccc(Cn2cc(S(=O)(=O)c3ccc(C)cc3)c(=O)c3cc(F)c(N4CCCC4)cc32)cc1	.	1%[46.1 µM]	8	.	.	.
O=C(Nc1ccccc1N1CCOCC1)c1cccc(S(=O)(=O)N2CCOCC2)c1	.	.	-24	?	4.7µM*	12%
CN(C(=O)CSc1nnc(C(F)(F)F)n1C)c1c(N)n(Cc2ccccc2)c(=O)[nH]c1=O	.	.	18	.	.	.
COc1ccc(OC)c(CCNC(=O)Cn2ccc3cc(S(=O)(=O)N4CCCCC4)ccc32)c1	.	?	-27	.	.	.
CC(C)(C)C(=O)/C(=C\c1ccc([N+](=O)[O-])cc1)n1cncn1	.	.	.	12µM*	?	3.2µM*
CC=C(C)[C@H](O)C[Si](C)(C)c1ccccc1	-3%[14.2 µM]	.	.	.	.	.
CCOC(=O)c1c(C)[nH]c(CCC(=O)Nc2ccc(Cl)cc2C)c1C	.	-18%[46.1 µM]	9	.	.	.
CC(C)=CCN1CCN(Cc2ccc(C)s2)CC1CCO (stereo not drawn)	-9%	?	-67*	1%	?	8%
CCCCN1CC(N2CCN(Cc3ccccc3)CC2)CS1(=O)=O (stereo not drawn)	?	.	-40	.	.	.
CC1CCCCC1NC(=O)NC(=O)COC(=O)c1nccnc1N (stereo not drawn)	?	15%	-6	.	.	7%
CCN(CC)CCCN(c1ccccc1)C1Cc2ccccc2C1	6.5µM*	?	-12	1.9µM*	?	.
Cc1ccc(-c2cc(C(=O)Nc3cnn(C45CC6CC(CC(C6)C4)C5)c3)no2)cc1	-14%	-20%	-5	?	-7%	-26%
COc1ccccc1NC(=O)N1CCN(c2cccc(C(F)(F)F)c2)CC1	20%	8%	-37	-25%	.	11µM*
CCCCc1cc(=O)oc2cc(C)cc(OCC(=O)Nc3ccccn3)c12	.	.	0	4.1µM*	?	?
CCN(c1cc(C)cc(C)c1)S(=O)(=O)c1nnc(NC(=O)C(C)C)s1	?	-20%	-77*	?	?	-9%
